Most compounds without a hit are left out; they make up all but 0.32% or so of the library.
Menin MLL FP TR: displaces Texas Red mutant MLL peptide from human menin; O00255; Menin + Texas Red MLL mutant peptide, fluorescence polarization; Potency, µM (highest dose often 61.6 µM), for the others: at the top dose FP activity change, negative = inhibition, usual class: inhibitors; hit rate 0.23% among 270,000; AID 1768; active means well fitted inhibition curve with a large enough effect in the polarisation, with a control signal flat, not every such curve was filed as active; inconclusive means small, poorly fitted or top-dose-only effect, or effect the other way, or a change in a side signal; inactive means no such curve, though single readings can be large or run the other way; the % refers to the polarisation; further: potency means the concentration at half of the fitted maximal effect; % of control where 0% means no effect
Target sequence (O00255 whole entry, looked up): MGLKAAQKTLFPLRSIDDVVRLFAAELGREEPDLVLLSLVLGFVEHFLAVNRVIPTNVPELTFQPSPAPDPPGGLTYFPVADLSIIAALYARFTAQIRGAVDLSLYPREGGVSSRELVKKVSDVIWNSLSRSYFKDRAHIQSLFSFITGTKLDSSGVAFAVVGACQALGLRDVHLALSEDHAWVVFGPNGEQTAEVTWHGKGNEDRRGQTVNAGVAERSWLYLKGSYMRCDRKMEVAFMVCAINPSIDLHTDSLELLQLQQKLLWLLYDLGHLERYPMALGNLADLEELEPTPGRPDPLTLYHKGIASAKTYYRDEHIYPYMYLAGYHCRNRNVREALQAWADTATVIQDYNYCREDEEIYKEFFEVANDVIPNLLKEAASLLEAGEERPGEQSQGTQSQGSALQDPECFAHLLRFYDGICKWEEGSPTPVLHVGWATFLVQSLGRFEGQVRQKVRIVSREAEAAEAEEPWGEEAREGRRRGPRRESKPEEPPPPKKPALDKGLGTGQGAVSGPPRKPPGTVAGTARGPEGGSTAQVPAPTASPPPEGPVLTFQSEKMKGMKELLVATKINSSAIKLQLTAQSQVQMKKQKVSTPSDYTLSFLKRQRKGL
MLL CXXC-DNA inh: MLL CXXC-DNA interaction inhibition; Potency, µM (doses to about 115 µM), for the others: top-dose activity change, negative = inhibition, most hits filed as inhibitors; Q03164; hit rate 0.037% among 290,000; MLL-CXXC / FITC-HOXA9 DNA fluorescence polarization; active means well fitted inhibition curve with a large enough effect in the polarisation, with a control signal flat, not every such curve was filed as active; inconclusive means small, poorly fitted or top-dose-only effect, or effect the other way, or a change in a side signal; inactive means no such curve, though single readings can be large or run the other way; the % refers to the polarisation; further: potency means the concentration at half of the fitted maximal effect
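Steps: dispense CXXC domain solution (7 uM) → pin compounds or unlabeled HOX-A9 DNA control → 5 min ambient → add FLSN-HOX-A9 solution (50 nM) → spin → 30 min ambient → fluorescence polarization. Tris pH 7.5/NaCl/DTT/BSA buffer.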
Menin-MLL FL inh: displaces fluorescein MLL peptide from human menin. AID 1766. Fluorescence polarization, fluorescein-MLL peptide displacement from menin. 290,000 tested, under 10 active. FP activity change, % at 61.4 µM; active means well fitted curve in the direction sought with a large enough effect in the polarisation, not every such curve was filed as active; inconclusive means small, poorly fitted or top-dose-only effect, or effect the other way, or a change in a side signal; inactive means no such curve, though single readings can be large or run the other way; the % refers to the polarisation; further: % of control where 0% means no effect
TRPV1 PAM: human TRPV1 potentiation; Q8NER1; TRPV1-expressing cells, Fluo-8 calcium influx, capsaicin EC20 potentiation; potentiation, % at 8.33 µM; hit rate 0.02% among 320,000; in the data active means potentiation above about 80%; inconclusive means between about 30% and that limit; further: 0% is about no effect
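Cells expressing TRPV1 were dye-loaded with Fluo-8 and read kinetically: 10 s baseline, 3 min after compound (agonist portion), then 2 min after EC20 capsaicin (allosteric enhancer portion). Calcium-bound dye fluorescence at 480/520 nm.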
TRPV1 ag: human TRPV1 agonism. Q8NER1. TRPV1-expressing cells, Fluo-8 calcium influx, agonist mode. activation, % at 8.33 µM. hit rate 0.19% among 320,000; in the data active means activation above about 80%; inconclusive means between about 30% and that limit; further: 0% is about no effect
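Fluo-8 calcium influx in TRPV1-expressing cells, kinetic read (ex 480/em 520 nm). Compound added and read 3 min for agonist activity, followed by capsaicin at EC20 final and 2 min further read for enhancement.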
Active calls of the source: *; u = inconclusive; x = no result given; [ ] = remark or other dose.

SMILES	Menin MLL FP TR	MLL CXXC-DNA inh	Menin-MLL FL inh	TRPV1 PAM	TRPV1 ag
c1ccc(CCNc2ccnc3cc4ccccc4cc23)cc1	22µM*	u	-21	7	-1
Cc1cccn2c(=O)c3cc(C(=O)NCC4CCCO4)c(=N)n(C4CCCCC4)c3nc12 (configuration not stated)	-20%	16%	1	-33	91*
COc1cc(NS(=O)(=O)c2ccc([N+](=O)[O-])cc2)c2ncccc2c1	u	x	-2	x	x
COc1ccc(C2(C)NC(=O)N(CC(=O)Nc3ccc4[nH]c(=O)[nH]c4c3)C2=O)cc1 (configuration not stated)	x	x	x	-22	-2
Cc1ccc(Nc2ncnc3sc(C)c(C)c23)cc1	7%	4%	5	-9	87*
CC(C)NC(=O)c1ccc2c(=O)n(CC3CCCO3)c(=S)[nH]c2c1 (configuration not stated)	-14%	11%	2	143*	-8
CCC(C)Sc1ccc([C@H]2N[C@@](CC(C)C)(C(=O)OC)[C@H]3C(=O)N(C)C(=O)[C@@H]23)cc1 (some centres not stated)	x	x	x	22	28
CC[C@H](C)[C@H](NC(=O)[C@H](CC(=O)O)NC(=O)[C@H](CC(C)C)NC(=O)[C@H](Cc1cnc[nH]1)NC(=O)[C@H](C)NC(=O)[C@H](Cc1ccccc1)NC(=O)[C@H](Cc1ccc(O)cc1)NC(=O)[C@@H](NC(=O)[C@H](C)NC(=O)[C@H](CCC(=O)O)NC(=O)[C@H](CCC(=O)O)NC(=O)[C@H](CC(=O)O)NC(=O)CCC(=O)O)C(C)C)C(=O)N[C@H](C(=O)N[C@@H](Cc1c[nH]c2ccccc12)C(=O)O)[C@@H](C)CC	-3%	x	-3	x	x
CNC(=O)c1csc(-c2ccc(C)cc2)n1	-10%	-13%	0	-15	81*
CCC(C)CC(C)CC(C)C(=O)/C=C(/O)C(C)CC(C)C/C=C/C(C)C(O)C(C)C(O)CC1CCC(C)(C)O1 (configuration not stated)	8%	x	8	x	x
CCCCNc1c(-c2ccc(OC)c(SC3CCCCC3)c2)nc2cnccn12	x	x	x	-14	u
O=C(Cc1ccccc1)NCCSCc1ccccc1	-2%	1%	-1	-10	17
CC1=C(CCC(=O)O)c2cc3nc(cc4[nH]c(cc5[nH]c(cc1n2)c(C)c5C(C)O)c(C)c4C(C)O)C(C)=C3CCC(=O)O (configuration not stated)	u	x	-22	x	x
Cc1cc(N2CCCC(C(=O)Nc3ccc4c(c3)CCC4)C2)n2ncnc2n1 (configuration not stated)	0%	8%	3	10	93*
CC(C)C(C(=O)O)N1C(=O)/C(=C/c2ccc(Br)cc2)SC1=S (configuration not stated)	u	x	0	x	x
CCOC(=O)[C@H]1[C@H]2COc3ccc(Cl)cc3[C@@H]2N2C(=O)c3ccc(C)cc3NC(=O)[C@@]12C	x	x	x	u	99*
O=C(Nc1ccccc1)c1cnc2ccccc2n1	12%	-3%	-1	-23	u
O=C(NCCSCc1ccccc1)c1ccc(F)cc1	8%	0%	x	-21	81*
CNC(=O)c1csc(-c2ccc(Cl)cc2)n1	-3%	-4%	-7	-21	84*
Cc1ccc(/C=N/Nc2cc(C)nc(N3CCOCC3)n2)cc1	x	-2%	4	-28	u
COc1cc(NC(=O)Nc2cccc(C(C)=O)c2)cc(OC)c1OC	26%	-4%	-1	-14	82*
Cc1ccc(S(=O)(=O)NCCn2c(C)cc3ccccc32)cc1	28µM*	-6%	-24	4	1
COc1ccc(NC(=O)c2ccc3ncsc3c2)cc1	31%	-6%	0	-11	92*
O=C(Nc1nc(-c2ccccc2)cs1)C1c2ccccc2Oc2ccccc21	18µM*	11%	3	29	1
CCOC(=O)[C@H]1[C@H]2COc3ccc(Cl)cc3[C@@H]2N2C(=O)c3cc(Cl)ccc3NC(=O)[C@@]12C	x	x	x	11	u
SMILES	Menin MLL FP TR	MLL CXXC-DNA inh	Menin-MLL FL inh	TRPV1 PAM	TRPV1 ag
CCOC(=O)[C@H]1[C@H]2COc3ccc(Cl)cc3[C@@H]2N2C(=O)c3cc(F)c(F)cc3NC(=O)[C@@]12C	x	x	x	17	81*
C[C@H](N)C(=O)N[C@@H](CO)C(=O)N[C@H](C(=O)N[C@H](C(=O)N[C@H](C(=O)N[C@@H](CC(N)=O)C(=O)N[C@@H](Cc1ccc(O)cc1)C(=O)N[C@H](C(=O)O)[C@@H](C)O)[C@@H](C)O)[C@@H](C)O)[C@@H](C)O	7%	x	2	x	x
CC12C=C(/C=C/c3ccc(F)cc3)C(C)(C1)C(c1ccc(F)cc1)CC2=O (configuration not stated)	10%[11.7 µM]	x	0[11.7 µM]	x	x
Cc1c(C(=O)Nc2ccncc2)sc2nc(-c3ccccc3)cn12	-1%	0%	5	-23	90*
COc1cccc(/C=C2\SC(N3CCC(C)CC3)=NC2=O)c1OC	-11%	-6%	-3	-16	93*
CC1(c2ccc(OC(F)F)cc2)NC(=O)N(CC(=O)Nc2ccc3[nH]c(=O)[nH]c3c2)C1=O (configuration not stated)	x	x	x	81*	-7
